Measurements taken from PubChem BioAssay (NCI).
“And” between values parts separate entries of the source, which are not always exact repeats. Identical values can stand only once. This is part of a sample that, as a whole, favours compounds with a hit. Of some 83,000 tested, about 20% had one in any assay.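 Activity criterion: percent growth below 10, measured after cells in 96-well plates were exposed to a single compound concentration for 48 hours.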 Unmarked numbers belong to inactive results. The source made the active and inactive calls.

These molecules were tested on HL-60(TB) leukemia (assay: NCI-60 one-dose screen, 48 h (100 = growth as untreated, 0 = no growth, -100 = all killed)). Details: 10 µM unless noted.

| SMILES | growth |
| --- | --- |
| COc1ccc2[nH]c(=O)c(CSc3nccc(-c4ccc(OC)c(OC)c4)n3)cc2c1 | 16.9% |
| COC1=C[C@]23CCC(=O)N2CCc2cc4c(cc2[C@@H]3[C@@H]1OC(=O)[C@H](C)O)OCO4 | -28.6% (active) |
| CC(=O)c1cc(C(=O)c2ccccc2)n2c1ccc1ccccc12 | 94.7% |
| COc1cc(/C=C/C(=O)c2ccc(C)cc2)ccc1Oc1nc(Nc2ccc(F)cc2)nc(N(C)C)n1 | 41.7% |
| CCCCC[C@@H]1C/C=C(\C)[C@@H](O)C(C)(C)C(=O)[C@@H](C)/C=C(\C)[C@@H]2C[C@H](O)C[C@](O)(CC(=O)O1)O2 | 11.8% |
| CN1CCN(c2ccc(C(=O)/C=C/c3ccc(OC(F)F)cc3)cc2)CC1 | -26.7% (active) |
| Cn1cc(-c2nnc(N)nc2-c2c[nH]c3ccc(F)cc23)c2cccnc21 | 10.2% |
| O=S(=O)(Nc1ncccn1)c1ccc(-n2c(-c3ccccc3)nc(-c3ccccc3)c2-c2ccccc2)cc1 | 95.5% |
| Nc1nnc(-c2c[nH]c3ncccc23)c(-c2c[nH]c3ccc(Br)cc23)n1 | 42% |
| COc1cc(/C=C/C(=O)c2ccc(F)cc2)ccc1Oc1nc(Nc2ccc(F)cc2)nc(N(C)C)n1 | 61.3% |
| CC(C)c1sc(NC(=O)c2cc(NC(=O)c3cc(NC(=O)c4nccn4C)cn3C)cn2C)nc1C(=O)NCCCN(C)C | 47.1% |
| NS(=O)(=O)c1ccc(N=Nc2c(O)n(CC(=O)Nc3ccccc3)c3ccccc23)cc1 | 48.7% |
| O=C(Nc1ccc(-c2ccc3c(c2)NC(=O)/C3=C\c2ccc[nH]2)cc1)Nc1ccc(Cl)c(Cl)c1 | 51.8% |
| O=C(c1ccc(O)cc1)C1[C@H](c2ccccc2Br)[C@@H](c2ccccc2)NC12C(=O)Nc1ccccc12 (stereo not given in full) | 19.8% |
| OCCNc1oc(-c2ccccc2)nc1[P+](c1ccccc1)(c1ccccc1)c1ccccc1 | -29.6% (active) |
| O=C(N/N=C/c1ccsc1)c1[nH]c2ccc(Br)cc2c1-c1ccccc1 | -33.7% (active) |
| COc1cccc2nc(Nc3cccc(NC(=O)c4ccc(CN5CCCN(C)CC5)c(C(F)(F)F)c4)c3)ccc12 | -54.3% (active) |
| C=CCn1c(O)c(N=Nc2nc(-c3cc4ccccc4oc3=O)cs2)c2ccccc21 | 111% |
| COc1ccc2c(c1)c(-c1cc(N)n3nc(-c4cn(C)c5ccccc45)cc3n1)cn2C | -33.1% (active) |
| CC1(c2ccccc2)NC(=O)N(CC(=O)Nc2ccc(C(=O)/C=C/c3ccc(Cl)cc3)cc2)C1=O (stereo not given) | -27.7% (active) |

| SMILES | growth |
| --- | --- |
| O=S(=O)(Nc1cccc(-n2cnc3cc(-c4ccc(O)cc4)ccc32)c1)C1CC1 | -19.9% (active) |
| C#C[C@]1(O)CC[C@H]2[C@@H]3CC=C4c5sc(Nc6ccc(C(F)(F)F)cn6)nc5CC[C@]4(C)[C@H]3CC[C@@]21C | 1.27% (active) |
| Cc1ccc(C(=O)Nc2cccc(C(=O)NC(=S)Nc3ccc(S(N)(=O)=O)cc3)c2)cc1 | 84.7% |
| Brc1ccc(N/N=C/c2c[nH]c3ccccc23)nc1 | 13.2% |
| COc1ccc(C(=O)Nc2sc3c(c2C#N)CCC(=O)C3)cc1C(F)(F)F | -12% (active) |
| C/C(=N/O)c1ccc(NC(=O)CSc2nnc(-c3ccc4nc(-c5ccc(Cl)cc5)[nH]c4c3)o2)cc1 | 81.8% |
| C=C1CCC2C3(C)COC(c4ccccc4)OC3CCC2(C)C1CC(NCc1ccccc1)C1=CCOC1=O (stereo not given) | 43.6% |
| COc1ccsc1/C=N/NC(=O)c1[nH]c2ccc(Br)cc2c1-c1ccccc1 | -33.3% (active) |
| O=C(CN1C(=O)/C(=C/c2ccccc2Cl)SC1=S)N1CCOCC1 | 90.2% |
| CC(=O)NNc1ccc2nnc(-c3ccc(Br)cc3)n2n1 | 97.5% |
| CCOc1ccc(C(=O)NC(=S)Nc2ccc(S(N)(=O)=O)cc2)cc1 | 103% [100 µM] |
| CCOC(=O)C1=C(N)N(c2ccccc2)C2=C(C(=O)CC(C)(C)C2)C1c1ccc(Cl)cc1Cl (stereo not given) | 1.24% (active) |
| CC1(C)CC[C@]2(C(=O)O)CC[C@]3(C)C(=CCC4[C@@]5(C)C[C@@H](O)[C@@H]6OC(c7ccco7)OC[C@@]6(C)C5CC[C@]43C)C2C1 (stereo not given in full) | 13.5% |
| Cc1ccc(-c2nc(C#N)c(S(=O)(=O)N3CCN(S(=O)(=O)c4ccc(Cl)cc4)CC3)o2)cc1 | 79.9% |
| CC(=O)OC[C@@]1(C)C2CC[C@]3(C)C(CC=C4C5CC(C)(C)CC[C@]5(C(=O)Nc5ccc(Br)cc5)CC[C@]43C)[C@@]2(C)C[C@@H](OC(C)=O)[C@@H]1OC(C)=O (stereo not given in full) | 32.3% |
| O=C(/C=C/c1cccc(OCc2ccc(F)cc2)c1)c1nc2ccccc2[nH]1 | 8% (active) |
| C=C1CCC2C3(C)COC(c4cccc(F)c4)OC3CCC2(C)C1CC(O)C1=CCOC1=O (stereo not given) | 66.7% |
| CC1(C)CC(=O)C2=C(C1)OC(N)=C(c1nc3ccccc3[nH]1)C2c1ccc(Cl)cc1 (stereo not given) | 22% and 106% |
| CN(C)c1nc(NCCNS(=O)(=O)c2ccc(C(=O)/C=C/c3ccc(Cl)cc3)cc2)nc(N2CCOCC2)n1 | 16.8% |
| COc1c(F)ccc(C(=O)Nc2ccc3nc(NC(=O)C4CCCN(S(=O)(=O)c5ccc(Cl)cc5)C4)sc3c2)c1F (stereo not given) | 83.4% |
